Among the data in PubChem BioAssay (EPA / NIEHS) are outcome and AC50 values, retold here.

Active and inactive are the calls of the source. The calls were made as follows: active = hit-call score of the fitted dose curve at least 0.9, where 1 is the maximum; inactive = score below 0.9.

Details in all cases: mRNA level, 48 h; actives raise or lower the signal
Read-out in assay [1]: Insulin Like Growth Factor 1 (IGF1), IGF1 (gene 3479)
The assay can be described thus: LTEA_HepaRG_IGF1: Life Technologies and Expression Analysis (LTEA) Assay for Insulin Like Growth Factor 1 (IGF1) using HepaRG (AID 2283506). In outline:
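Endpoint: IGF1 mRNA change by qRT-PCR, housekeeping-normalized, fitted bidirectionally relative to 0.5% DMSO vehicle. Human HepaRG cells were treated 48 h in serum-free induction medium, eight half-log concentrations topping at 100 uM.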

Read-out in assay [2]: Intercellular Adhesion Molecule 1 (ICAM1), ICAM1 (gene 3383)
Description: LTEA_HepaRG_ICAM1: Life Technologies and Expression Analysis (LTEA) Assay for Intercellular Adhesion Molecule 1 (ICAM1) using HepaRG (AID 2283507). In outline:
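Differentiated human HepaRG cells in serum-free induction medium exposed 48 h in duplicate to 8 half-log concentrations (top 100 uM, 0.5% DMSO). ICAM1 mRNA quantified by TaqMan qRT-PCR, normalized to ACTB, GAPDH and POLR2A; bidirectional fitting versus DMSO.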

Read-out in assay [3]: Insulin-like growth factor-binding protein 1 (IGFBP1), IGFBP1 (gene 3484)
Description: LTEA_HepaRG_IGFBP1: Life Technologies and Expression Analysis (LTEA) Assay for Insulin-like growth factor-binding protein 1 (IGFBP1) using HepaRG (AID 2283508). In outline: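 HepaRG cells, plated 48 h then switched to serum-free induction medium, exposed in duplicate for 48 h to 8-point half-log series from 100 uM in 0.5% DMSO. mRNA measured by qRT-PCR, normalized to ACTB/GAPDH/POLR2A; bidirectional fit versus DMSO.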

Read-out in assay [4]: Interleukin 6 Receptor (IL6R), IL6R (gene 3570)
Description: LTEA_HepaRG_IL6R: Life Technologies and Expression Analysis (LTEA) Assay for Interleukin 6 Receptor (IL6R) using HepaRG (AID 2283510).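 As to AC50: TaqMan qRT-PCR signal normalized to ACTB GAPDH and POLR2A housekeeping genes.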 In outline: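 In this HepaRG screen, test chemicals act on cells for 48 h at up to 100 uM (eight half-log points, duplicate wells). IL6R expression is quantified by qRT-PCR after normalization to ACTB, GAPDH and POLR2A, with DMSO as baseline.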

Read-out in assay [5]: Potassium channel subfamily K member 1 (KCNK1), KCNK1 (gene 3775)
Description: LTEA_HepaRG_KCNK1: Life Technologies and Expression Analysis (LTEA) Assay for Potassium channel subfamily K member 1 (KCNK1) using HepaRG (AID 2283511). In outline: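 KCNK1 transcript measured by TaqMan qRT-PCR against three housekeeping genes, after HepaRG cells were treated 48 h with eight half-log concentrations (top 100 uM, 0.5% DMSO). Curves fitted bidirectionally relative to vehicle.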

Read-out in assay [6]: Keratin 19 (KRT19), KRT19 (gene 3880)
Description: LTEA_HepaRG_KRT19: Life Technologies and Expression Analysis (LTEA) Assay for Keratin 19 (KRT19) using HepaRG (AID 2283512). In outline: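 Differentiated HepaRG cells in serum-free induction medium, exposed 48 h in duplicate to 8 half-log concentrations up to 100 uM in 0.5% DMSO. KRT19 mRNA by qRT-PCR, normalized to ACTB, GAPDH, POLR2A; bidirectional fit vs DMSO.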

Read-out in assay [7]: Lipase C (LIPC), LIPC (gene 3990)
The assay can be described thus: LTEA_HepaRG_LIPC: Life Technologies and Expression Analysis (LTEA) Assay for Lipase C (LIPC) using HepaRG (AID 2283514). In outline:
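LIPC expression was quantified by qRT-PCR against three housekeeping genes (ACTB, GAPDH, POLR2A). Differentiated human HepaRG cells received eight half-log doses (top 100 uM, 0.5% DMSO) in duplicate for 48 h; fitting bidirectional relative to DMSO.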

Read-out in assay [8]: Lipoprotein lipase (LPL), LPL (gene 4023)
The assay can be described thus: LTEA_HepaRG_LPL: Life Technologies and Expression Analysis (LTEA) Assay for Lipoprotein lipase (LPL) using HepaRG (AID 2283515). In outline: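 LPL transcript levels quantified by TaqMan qRT-PCR against three housekeeping genes after 48 h chemical treatment of HepaRG cells. Eight-point half-log series from 100 uM in 0.5% DMSO, tested in duplicate; bidirectional fitting versus vehicle.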

Read-out in assay [9]: MicroRNA 122 (MIR122), gene 406906
The assay can be described thus: LTEA_HepaRG_MIR122: Life Technologies and Expression Analysis (LTEA) Assay for MicroRNA 122 (MIR122) using HepaRG (AID 2283516). Also: the transcript read is the microRNA miR-122. In outline:
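Changes in transcript abundance, up or down relative to 0.5% DMSO vehicle, were scored after 48 h chemical treatment of HepaRG cells (maximum 100 uM). Quantification used TaqMan qRT-PCR normalized to housekeeping genes.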

Read-out in assay [10]: matrix metalloproteinase-10 (MMP10), MMP10 (gene 4319)
Description: LTEA_HepaRG_MMP10: Life Technologies and Expression Analysis (LTEA) Assay for matrix metalloproteinase-10 (MMP10) using HepaRG (AID 2283517). In outline: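 Expression measured by TaqMan qRT-PCR with ACTB/GAPDH/POLR2A normalisation after 48 h chemical exposure of HepaRG cells. Eight half-log concentrations, top 100 uM, 0.5% DMSO vehicle, duplicates; gain or loss fitted against vehicle.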

Read-out in assay [11]: MYC, MYC (gene 4609)
Description: LTEA_HepaRG_MYC: Life Technologies and Expression Analysis (LTEA) Assay for MYC using HepaRG (AID 2283518). In outline: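 Differentiated HepaRG cells exposed 48 h in serum-free induction medium to 8 concentrations (top 100 uM, half-log steps; 0.5% DMSO), duplicate. MYC mRNA measured by Fluidigm qRT-PCR, normalized to ACTB, GAPDH, POLR2A; bidirectional fit versus DMSO.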

Read-out in assay [12]: matrix metalloproteinase-3 (MMP3), MMP3 (gene 4314)
The assay can be described thus: LTEA_HepaRG_MMP3: Life Technologies and Expression Analysis (LTEA) Assay for matrix metalloproteinase-3 (MMP3) using HepaRG (AID 2283519). In outline: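 Fluidigm-based TaqMan qRT-PCR, normalized to ACTB, GAPDH and POLR2A and fitted bidirectionally versus 0.5% DMSO, measured transcript levels. Treatment: duplicate 48 h exposures of HepaRG cells, ~100,000/well, to eight half-log concentrations topping at 100 uM.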

Read-out in assay [13]: Paternally Expressed 10 (PEG10), PEG10 (gene 23089)
The assay can be described thus: LTEA_HepaRG_PEG10: Life Technologies and Expression Analysis (LTEA) Assay for Paternally Expressed 10 (PEG10) using HepaRG (AID 2283520).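 As to AC50: PEG10 transcript by qRT-PCR normalised to ACTB GAPDH and POLR2A.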 In outline:
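After 48 h exposure of differentiated HepaRG cells (0.5% DMSO vehicle, eight concentrations up to 100 uM, duplicates), PEG10 mRNA was measured by TaqMan qRT-PCR. Values were normalised to endogenous control genes and analysed bidirectionally against vehicle.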

Read-out in assay [14]: Nuclear factor NF-kappa-B p105 subunit (Homo sapiens) (UniProt P19838)
Description: LTEA_HepaRG_NFKB1: Life Technologies and Expression Analysis (LTEA) Assay for Nuclear Factor Kappa B Subunit 1 (NFKB1) using HepaRG (AID 2283521).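 Also: TaqMan qRT-PCR transcript normalised to ACTB GAPDH and POLR2A housekeeping genes.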 In outline:
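Differentiated human HepaRG cells in serum-free induction medium with 0.5% DMSO were exposed for 48 h to eight half-log concentrations, top 100 uM, in duplicate. NFKB1 mRNA measured by Fluidigm TaqMan qRT-PCR, normalised to ACTB, GAPDH and POLR2A; bidirectional fit versus DMSO.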

Read-out in assay [15]: Protein phosphatase 2A (PPP2R4), PTPA (gene 5524)
Description: LTEA_HepaRG_PPP2R4: Life Technologies and Expression Analysis (LTEA) Assay for Protein phosphatase 2A (PPP2R4) using HepaRG (AID 2283522). In outline: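 Using HepaRG cultures maintained in 0.5% DMSO, chemicals are tested 48 h at up to 100 uM in duplicate. Induction or suppression of PPP2R4 mRNA, measured by qRT-PCR, is fitted bidirectionally against the vehicle baseline.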

Read-out in assay [16]: Phosphatase and tensin (PTEN), PTEN (gene 5728)
The assay can be described thus: LTEA_HepaRG_PTEN: Life Technologies and Expression Analysis (LTEA) Assay for Phosphatase and tensin (PTEN) using HepaRG (AID 2283523). In outline: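 Read-out: TaqMan qRT-PCR of PTEN transcript, normalized to three housekeeping genes, fitted in both directions against 0.5% DMSO. Differentiated human HepaRG cultures received chemicals for 48 h, eight-point half-log series topping at 100 uM.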

Read-out in assay [17]: solute carrier (SLC22A1), SLC22A1 (gene 6580)
The assay can be described thus: LTEA_HepaRG_SLC22A1: Life Technologies and Expression Analysis (LTEA) Assay for solute carrier (SLC22A1) using HepaRG (AID 2283524). In outline: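 Transcript level of SLC22A1 quantified by qRT-PCR (normalized to three housekeeping genes) after 48 h chemical exposure of HepaRG cells, eight concentrations up to 100 µM, half-log steps, 0.5% DMSO vehicle. Gain or loss relative to DMSO fitted bidirectionally.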

Read-out in assay [18]: Pyruvate Dehydrogenase Kinase 4 (PDK4), PDK4 (gene 5166)
Description: LTEA_HepaRG_PDK4: Life Technologies and Expression Analysis (LTEA) Assay for Pyruvate Dehydrogenase Kinase 4 (PDK4) using HepaRG (AID 2283525). In outline:
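Readout is qRT-PCR of PDK4 transcript, normalized to three housekeeping genes, with bidirectional fitting against 0.5% DMSO vehicle. Differentiated HepaRG cells were treated 48 h in serum-free induction medium, duplicate wells, eight-point half-log series topping at 100 uM.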

Sequence of Nuclear factor NF-kappa-B p105 subunit (Homo sapiens) (P19838 whole entry, looked up): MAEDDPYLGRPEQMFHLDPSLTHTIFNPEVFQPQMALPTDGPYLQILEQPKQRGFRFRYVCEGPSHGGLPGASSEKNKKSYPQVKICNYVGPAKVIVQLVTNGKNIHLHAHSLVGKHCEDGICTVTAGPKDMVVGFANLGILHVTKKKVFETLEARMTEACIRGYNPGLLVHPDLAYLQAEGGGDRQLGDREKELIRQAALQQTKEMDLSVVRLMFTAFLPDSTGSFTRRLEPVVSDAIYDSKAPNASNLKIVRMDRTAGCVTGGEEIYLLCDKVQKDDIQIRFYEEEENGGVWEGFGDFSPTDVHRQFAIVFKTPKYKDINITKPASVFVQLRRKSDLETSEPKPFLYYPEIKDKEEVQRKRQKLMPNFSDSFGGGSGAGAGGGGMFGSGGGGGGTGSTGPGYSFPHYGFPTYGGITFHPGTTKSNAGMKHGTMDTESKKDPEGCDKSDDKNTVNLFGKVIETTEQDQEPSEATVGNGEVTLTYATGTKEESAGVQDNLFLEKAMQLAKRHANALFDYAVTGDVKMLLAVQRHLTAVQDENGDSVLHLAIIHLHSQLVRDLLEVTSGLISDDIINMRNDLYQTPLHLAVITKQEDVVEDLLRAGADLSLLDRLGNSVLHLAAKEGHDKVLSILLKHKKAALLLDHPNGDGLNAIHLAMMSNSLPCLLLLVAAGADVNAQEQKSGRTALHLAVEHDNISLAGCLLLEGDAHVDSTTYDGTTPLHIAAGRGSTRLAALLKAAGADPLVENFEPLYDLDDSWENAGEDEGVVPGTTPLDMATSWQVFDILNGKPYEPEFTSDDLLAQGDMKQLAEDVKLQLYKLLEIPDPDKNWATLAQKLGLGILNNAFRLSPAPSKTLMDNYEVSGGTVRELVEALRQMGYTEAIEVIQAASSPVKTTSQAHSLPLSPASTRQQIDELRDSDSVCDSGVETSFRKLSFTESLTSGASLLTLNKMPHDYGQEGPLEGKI

As to `On1ccccc1=S`, the result in [1], in assay [2], in assay [3], in assay [4], in assay [5] and in [6] was inactive. Further, the compound was called inactive in assay [7], in assay [8], in [9], in assay [10], in assay [11] and in assay [12]. The call in [13], in assay [14], in assay [15], in [16], in assay [17] and in [18] was inactive.

For `COCCOc1cc2cc(C(=O)NC3CCN(C(C)C)CC3)n(CC(=O)Nc3ccc(Cl)cn3)c2cn1`, the half-maximal activity concentration (AC50) in assay [1] is 13.8 µM (active); in assay [3], 45 µM (active); in assay [4], 10.6 µM (active); in assay [7], 45 µM (active); in [8] it was 8.93 µM (active); in [9] it was 45 µM (active). Further, the AC50 in assay [13] is 45 µM (active); in assay [16], 45 µM (active); in [17], 62.1 µM (active); in assay [18], 37.4 µM (active). The outcome in assay [2], in assay [5], in assay [10], in assay [11], in [12] and in [14] was inactive. For the same compound, the result in assay [15] was inactive.

Consider `C1N2CN3CN1CN(C2)C3`, for which the call in assay [1], in assay [2], in assay [3], in [4], in assay [5] and in [7] was inactive. The call in [8], in [9], in assay [10], in assay [11], in [12] and in [13] was inactive. In addition, the compound was classed as inactive in assay [14], in [15], in assay [16] and in assay [17].

As for `C=CC(=C)CCC=C(C)C`, the outcome in assay [1], in [2], in [3], in [4], in assay [5] and in [6] was inactive. In addition, the outcome in assay [7], in assay [8], in [9], in assay [10], in assay [11] and in assay [13] was inactive. Also, the result in assay [14], in assay [15], in assay [16], in assay [17] and in [18] was inactive.

The AC50 is the concentration giving half of the maximal activity seen.
